# Inconclusive results are not listed. Activity calls are given as the source filed them. The call rests on the fitted dose curve; in most records, active means well fitted cell-killing curve with a large enough effect; inconclusive means small, poorly fitted or top-dose-only effect; inactive means flat fitted curve, though single readings scatter.
# Assay: qHTS of pediatric cancer cell lines to identify multiple opportunities for drug repurposing: Primary screen for U-2 OS cells (AID 1347096);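 further: plate controls were DMSO wells for no effect and bortezomib positive control wells for full effect; nearly all actives have a fitted effect of over 50% in size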
# Settings: U-2 OS viability, CellTiter-Glo luminescence, 48 h; series mostly up to 46 µM; activity change, negative = cytotoxic: at the top concentration
# In short: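 Viability after 48 h compound treatment at 37C, 500-1,000 cells/well, read as ATP luminescence with CellTiter-Glo. Primary screens used 11-point (MIPE, 0.78 nM-46 µM) or 8-point (NPC, 0.59 nM-46 µM) final concentrations; follow-up screens used 11-point dilutions.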
row,Structure (SMILES),"activity change, negative = cytotoxic"
1,CC(=O)NC(Cc1ccccc1)C(=O)O (centres undefined),0.171% (inactive)
2,CS(=O)(=O)c1ccc([C@@H](O)[C@@H](CF)NC(=O)C(Cl)Cl)cc1,0.53% (inactive)
3,Nc1nc2c(ncn2CCC(CO)CO)c(=O)[nH]1,-4.59% (inactive)
4,Cc1cccc(Nc2cc(Cl)nc(SCC(=O)O)n2)c1C,12.9% (inactive)
5,CC(C)(C)NCC(O)COc1ccc(NC(=O)NC2CCCCC2)cc1 (centres undefined),6.6% (inactive)
6,O=C1NS(=O)(=O)c2ccccc21,10.8% (inactive)
7,O=C(O)c1ccccn1,1.64% (inactive)
8,CC(C)(O)c1ccccc1CC[C@@H](SCC1(CC(=O)O)CC1)c1cccc(/C=C/c2ccc3ccc(Cl)cc3n2)c1,5.81% (inactive)
9,COc1ccccc1O,12.4% [at 92.7 µM] (inactive)
10,Cc1c(Cl)cccc1Nc1ccccc1C(=O)O,3.48% (inactive)
11,N[C@@H](CSSC[C@H](N)C(=O)O)C(=O)O,6.12% [at 0.597 µM] (inactive)
12,CCCCCCCCCCCCOS(=O)(=O)O,15.5% (inactive)
13,C[C@@H]1CN(c2c(F)c(F)c3c(=O)c(C(=O)O)cn(C4CC4)c3c2F)C[C@H](C)N1,13.7% [at 16.1 µM] (inactive)
14,O=C1O[C@H](CO)[C@@H](O)[C@H](O)[C@H]1O,4.54% (inactive)
15,CC(=O)Nc1ccc(/C=N/NC(N)=S)cc1,3.6% (inactive)
16,O=C(O)CC(O)C(=O)O (centres undefined),11.5% (inactive)
17,C[C@@H]1CC[C@@]2(OC1)O[C@H]1C[C@H]3[C@@H]4CC[C@H]5C[C@@H](O)CC[C@]5(C)[C@H]4CC(=O)[C@]3(C)[C@H]1[C@@H]2C,8.89% [at 4.84 µM] (inactive)

row,Structure (SMILES),"activity change, negative = cytotoxic"
1,N[C@H]1C(O)O[C@H](CO)[C@@H](O)[C@@H]1O (some centres undefined),-0.856% (inactive)
2,C[C@H](N)[C@H](O)c1cccc(O)c1,13.2% (inactive)
3,CCCCN1CCCC[C@H]1C(=O)Nc1c(C)cccc1C,-11.6% (inactive)
4,CN(N=O)C(=O)N[C@@H]1[C@@H](O)[C@H](O)[C@@H](CO)O[C@@H]1O,6.13% (inactive)
5,CN(C)CCCO[C@@H]1[C@H]2OC(C)(C)O[C@H]2O[C@@H]1C(O)CO (some centres undefined),17.4% (inactive)
6,O=c1cc[nH]c(=S)[nH]1,7.66% (inactive)
7,Nc1ccc(S(=O)(=O)Nc2ccccc2)cc1,0.268% (inactive)
8,O=c1cc(CO)occ1O,6.73% (inactive)
9,COc1cc(C)c(Cc2cnc(N)nc2N)cc1OC,-5.13% (inactive)
10,CC(C)(C)C(=O)C(Oc1ccc(Cl)cc1)n1ccnc1 (centres undefined),-0.373% (inactive)
11,COc1cc2[nH]c(=O)[nH]c(=O)c2cc1OC,0.227% (inactive)
12,COc1ccc(S(=O)(=O)Nc2nnc(CC(C)C)s2)cc1,-3.83% (inactive)
13,CCC(=O)Nc1ccc(O)cc1,11.2% (inactive)
14,CC1(C)[C@@H]2CC[C@@]1(C)C(=O)C2,6.51% (inactive)
15,CN1CCOC(c2ccccc2)c2ccccc2C1 (centres undefined),10.7% (inactive)
16,CCN(CC)C(=O)Nc1ccc(OCC(O)CNC(C)(C)C)c(C(C)=O)c1 (centres undefined),15.7% (inactive)
17,CCCCOc1cc(C(=O)OCCN(CC)CC)ccc1N,-6.32% (inactive)

# From PubChem BioAssay (NCATS)
